The chains are these.
B1: Caulobacter ParB omega fusion; a variant is named by its letters at X, in order, B8GW30 (parent)
chain: MESVVVGEPGMSEGRRGLGRGLSALLGEVDAAPAQAPGEQLGGSREAPIEILQRNPDQPRRTFREEDLEDLSNSIREKGVLQPILVRPSPDTAGEYQIVAGERAWRAAQRAGLKTVPIMVRELDDLAVLEIGIIENVQRADLNVLEEALSYKVLMEKFERTQENIAQTIGKSXSHVANXMRLLXLPDEVQSYLVSGELTAXHARAIAAAADPVALAKQIIEGGLSVRETEALARKAPNLSAGKSKGGRPPRVKDTDTQALESDLSSVLGLDVSIDHRGSTGTLTITYATLEQLDDLCNRLTRGI

Whole data set: some 81,000 sequences, median “one-hybrid fitness for binding parS DNA” near -0.17, cut for the highest 2% near 0.51. This is one part of a sample in which the highest values are shown more often than they occur.

In this test the parent is B1. The test can be described thus: one-hybrid fitness for binding parS DNA (scaled: cognate 1, non-cognate 0); higher = stronger binding. The settings on record: with parS DNA site. The method in brief: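 Selection: bacterial one-hybrid in E. coli USO, HIS3 reporter with the site 19 bp from the promoter, 48 hours at 37°C on M9-minus-histidine plus 0.1 mM IPTG and 5 mM 3-AT. Libraries were Caulobacter ParB with four randomised specificity codons, sequenced on Illumina before and after selection. Fitness is the rescaled log change in variant-to-wild-type read ratio, anchored to the cognate and non-cognate sites.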
As for RNAA, the “one-hybrid fitness for binding parS DNA” value worked out at 0.456. Turning to REAA, the “one-hybrid fitness for binding parS DNA” value was no more than 0.2.

As for RMFA, the “one-hybrid fitness for binding parS DNA” value is 0.61.

Consider NNVS, for which the “one-hybrid fitness for binding parS DNA” value was no more than 0.2. Under HPRW stands no more than 0.2; under RKGE, no more than 0.2.

RIWP: the “one-hybrid fitness for binding parS DNA” value worked out at 0.223.

Consider RIRD, for which the “one-hybrid fitness for binding parS DNA” value is no more than 0.2. As for RIWD, the figure is no more than 0.2; as for RIWS, 1.05; as for RIHD, no more than 0.2. Under RILP stands no more than 0.2; under RIHS, 0.97. As for RIRS, the figure is 0.874. With RILS, the “one-hybrid fitness for binding parS DNA” value was found to be 1.04. Under RIHN stands 0.463. As for RIRP, the figure is no more than 0.2. As for RILH, the figure is no more than 0.2; as for YILC, no more than 0.2.

NTNE: the “one-hybrid fitness for binding parS DNA” value is no more than 0.2.

In the case of HGYW, the “one-hybrid fitness for binding parS DNA” value was no more than 0.2. As for PCLT, the figure is no more than 0.2; as for RIYN, 0.476; as for RIYS, 1.07. As for RIYH, the figure is no more than 0.2; as for VRVS, no more than 0.2; as for VYCV, no more than 0.2. On to VANG, for which the “one-hybrid fitness for binding parS DNA” value was no more than 0.2. As for RVVH, the figure is no more than 0.2; as for RVVP, no more than 0.2; as for RVKT, 0.761. Under RVVT stands 0.795. As for RVKD, the figure is no more than 0.2. For the variant RVKN, the “one-hybrid fitness for binding parS DNA” value turned out to be 0.46. Under SDSY stands no more than 0.2; under RRMV, no more than 0.2; under RSHG, 1. Under REHG stands 0.236; under RPHG, no more than 0.2.

As for RCHG, the “one-hybrid fitness for binding parS DNA” value was 0.994. Take RSHQ: the “one-hybrid fitness for binding parS DNA” value is no more than 0.2. Under RDHG stands no more than 0.2; under RLHG, 1.01; under RLHM, 0.321. As for RLHQ, the figure is no more than 0.2. As for RIHG, the figure is 1.02; as for RIHY, 0.461; as for RIHF, no more than 0.2.

In the case of CRRT, the “one-hybrid fitness for binding parS DNA” value is no more than 0.2.

TFGN: the “one-hybrid fitness for binding parS DNA” value was no more than 0.2.

As to FDPG, the “one-hybrid fitness for binding parS DNA” value was no more than 0.2. For the variant QNIS, the “one-hybrid fitness for binding parS DNA” value is no more than 0.2. As for FWAR, the figure is no more than 0.2; as for TTPY, no more than 0.2. In the case of NYDR, the “one-hybrid fitness for binding parS DNA” value is no more than 0.2.

DKHC: the “one-hybrid fitness for binding parS DNA” value is no more than 0.2. Under YHHS stands no more than 0.2; under RHGM, 0.232. Consider RHCN, for which the “one-hybrid fitness for binding parS DNA” value is 0.381.

Turning to RHSY, the “one-hybrid fitness for binding parS DNA” value came to 0.41. As for RHGF, the figure is no more than 0.2; as for RHQT, 0.853; as for RHCD, no more than 0.2.

RHGT: the “one-hybrid fitness for binding parS DNA” value worked out at 0.832. Under RHSF stands no more than 0.2; under RHQF, no more than 0.2; under RHCT, 0.766. As for RHST, the figure is 0.854. Under RHQK stands no more than 0.2; under WKSA, no more than 0.2; under NGKG, no more than 0.2. Turning to MLAT, the “one-hybrid fitness for binding parS DNA” value is no more than 0.2.

Regarding AQPR, the “one-hybrid fitness for binding parS DNA” value was no more than 0.2. As for VSSM, the figure is no more than 0.2; as for GPRN, no more than 0.2. Under MTAN stands no more than 0.2; under FTMR, no more than 0.2; under TSLA, no more than 0.2. Regarding VLVS, the “one-hybrid fitness for binding parS DNA” value was no more than 0.2. Under TYKP stands no more than 0.2; under SNHT, no more than 0.2; under RHWT, 0.692. Under RHRY stands 0.473; under RHRT, 0.788; under RHWR, no more than 0.2. As for RHYN, the figure is 0.448; as for RHRM, 0.277. For RHYK, the “one-hybrid fitness for binding parS DNA” value is no more than 0.2. With RHWK, the “one-hybrid fitness for binding parS DNA” value was no more than 0.2. Under RHYT stands 0.806; under ITCG, no more than 0.2. As to LTNS, the “one-hybrid fitness for binding parS DNA” value is no more than 0.2. As for TGVT, the figure is no more than 0.2; as for VSLW, no more than 0.2. As for SSDD, the “one-hybrid fitness for binding parS DNA” value was no more than 0.2. As for RLIF, the figure is no more than 0.2. As for RLPF, the figure is no more than 0.2. Under RLPR stands no more than 0.2; under RLIQ, no more than 0.2. RLIC: the “one-hybrid fitness for binding parS DNA” value stood at 0.938.

In the case of RLPC, the “one-hybrid fitness for binding parS DNA” value is 0.681. As for SDVC, the figure is no more than 0.2. For the variant QSHD, the “one-hybrid fitness for binding parS DNA” value was no more than 0.2. As for RMNA, the figure is 0.606; as for RMDA, 0.572; as for SISG, no more than 0.2. Under RVHN stands 0.425; under RVGH, no more than 0.2; under RVSN, 0.426. Under RVSS stands 0.975; under RVQD, no more than 0.2. Regarding RVHS, the “one-hybrid fitness for binding parS DNA” value was determined as 0.972. As for RVHH, the figure is 0.235; as for RVGS, 0.954. With RVQH, the “one-hybrid fitness for binding parS DNA” value amounted to 0.223.

As for RVQS, the “one-hybrid fitness for binding parS DNA” value is 0.989. Under RVSP stands no more than 0.2. Under RVGP stands no more than 0.2; under IMHT, no more than 0.2; under WTRR, no more than 0.2. In the case of ISNF, the “one-hybrid fitness for binding parS DNA” value is no more than 0.2. As for FYDL, the “one-hybrid fitness for binding parS DNA” value is no more than 0.2. As for IAGR, the figure is no more than 0.2; as for TAIN, no more than 0.2. Under RVRN stands 0.409; under RVCH, no more than 0.2; under RVCS, 1.03.

RVYS: the “one-hybrid fitness for binding parS DNA” value turned out to be 1.04.

Consider RVYH, for which the “one-hybrid fitness for binding parS DNA” value came to 0.263.

RVWN: the “one-hybrid fitness for binding parS DNA” value was determined as 0.478. As for RVRS, the figure is 0.895; as for RVWD, 0.212; as for RVYD, 0.216. For RVCD, the “one-hybrid fitness for binding parS DNA” value was no more than 0.2. Under RVRD stands no more than 0.2; under RVWS, 1.05. As for MMSR, the figure is no more than 0.2; as for MHFY, no more than 0.2; as for QASI, no more than 0.2. As to TREC, the “one-hybrid fitness for binding parS DNA” value was no more than 0.2. Under PYKT stands no more than 0.2; under HPDN, no more than 0.2; under KRKQ, no more than 0.2. Under KLMV stands no more than 0.2. Regarding RVLS, the “one-hybrid fitness for binding parS DNA” value was determined as 1.03.

With RVLP, the “one-hybrid fitness for binding parS DNA” value is no more than 0.2. Under RVLH stands 0.229. Under TMII stands no more than 0.2; under RPVG, no more than 0.2.

For RSVG, the “one-hybrid fitness for binding parS DNA” value turned out to be 0.89.

As to RSVM, the “one-hybrid fitness for binding parS DNA” value amounted to 0.265. As to RDVG, the “one-hybrid fitness for binding parS DNA” value is no more than 0.2. As for RSVK, the figure is no more than 0.2; as for RCVG, 0.991.

Source of the values: a collection of fitness landscapes (doi:10.1016/j.celrep.2020.107928).
